Growth data for 24 compounds are collected here from PubChem BioAssay (NCI).

The panel holds about 83,000 compounds, 20% with a hit somewhere; the sample as a whole holds those more often.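 Compound tested at a single concentration for 48 hours in 96-well plates; a percent growth value below 10 was scored as active.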 Calls of active or inactive are those of the source.

In the assay the test system is HL-60(TB) leukemia. Kind of assay: NCI-60 one-dose screen, 48 h (100 = growth as untreated, 0 = no growth, -100 = all killed). The conditions noted are these: 10 µM unless noted.
As to `C=CC(=O)N1CC2(CCC(n3nc(-c4ccc(Oc5ccccc5)cc4)c4c(N)ncnc43)CC2)C1`, the growth is -38.5% (active). In the case of `Clc1ccc(/C=C/c2cc(N3CCOCC3)c3cc(Cl)c(Cl)cc3n2)cc1`, the growth is -16.3% (active). `COc1ccc(C(=O)c2cc(OC)c(C)c(OC)c2)cc1OC(=O)CCl`: the growth is -28.5% (active). Next, `COCCn1cc(-c2csc(-c3c[nH]c4ccccc34)n2)c2cccnc21`: 14.1% (inactive); `O=S(=O)(Nc1ccc(Cl)c(F)c1)c1ccc(-c2cnc(C3CC3)o2)cc1`: 0.942% (active). Next, `S=c1ssnc1-c1cc2ccccc2o1`: 78% (inactive). Next, `Cc1nc2sc(C(=O)Nc3ccccc3Cl)c(N)c2cc1C(C)O` (centres undefined): 58.8% (inactive).

Regarding `COC(=O)/C(CCC=C(C)C)=C1\[C@@H](OC(C)=O)C[C@@]2(C)[C@H]1C/C(=N/O)[C@H]1[C@@]3(C)CC/C(=N\O)[C@@H](C)[C@@H]3CC[C@@]12C`, the growth is 89.3% (inactive). In the case of `N#CC(C#N)=C(C#N)c1c[nH]c2ccccc12` it was 72.9% (inactive); in that of `COc1cc(/C=C/C(=O)/C=C/c2ccc(-n3ccnc3C)cc2)ccc1O`, 49.5% (inactive); in that of `CCCCCCCCCCCCC1CCC(=O)O1` (centres undefined), 88.1% (inactive). In the case of `COCCNC1=C(Cl)C(=O)c2ccccc2C1=O`, the growth was 110% (inactive). In the case of `CN1CC[C@H](c2c(O)cc(O)c3c(=O)cc(-c4ccccc4Cl)oc23)[C@H](O)C1` it was -23.1% (active); in that of `CC(O)C(F)(F)C(F)(F)C(F)(F)F` (centres undefined), 101% (inactive); in that of `COc1ccc(-c2nn(-c3cccc(Cl)c3)cc2/C=C2\NC(=S)N(c3ccc(Cl)cc3)C2=O)cc1`, 24.9% (inactive). In the case of `CCOC(=O)Cc1csc2nc(-c3ccccc3)nn12` it was 53% (inactive); in that of `C[C@]12CC[C@H]3[C@@H](CC[C@H]4C[C@@H](O)CC[C@@]43C)[C@@H]1CC(=O)C2`, 83% (inactive); in that of `O=C(N=c1n(-c2ccccc2)nc2n1CCN2C1=NCCN1)c1ccc(Cl)cc1`, 95.8% (inactive). In the case of `CC1OC(OC2C(OC3CCC4(C)C(CCC5(C)C4CC=C4C6CC(C)(C)CCC6(CO)C(O)CC45C)C3(C)C)OC(C(=O)O)C(OC3OC(COC4OC(CO)C(O)C(O)C4O)C(O)C(O)C3O)C2O)C(O)C(O)C1O` (centres undefined) it was -73% (active); in that of `COc1cc(NC(=O)c2cncnc2Nc2ccc3c(ccn3Cc3ccccn3)c2)cc(OC)c1`, 4.49% (active); in that of `C/C(=C\CCc1ccoc1)CC/C=C(\C)CCCN1CCC(CO)CC1`, 17.2% (inactive).

For the compound `COc1c(B(O)O)cc(C)cc1-c1nc2ccc3[nH]ncc3c2c2c1CCCC2`, the growth was 13.3% (inactive). In the case of `O=C(Nc1ccc(Cl)cc1)C1=NCCCCN1`, the growth was 96.6% (inactive). Next, `O=[N+]([O-])c1ccc(Oc2cccc3c(Oc4ccc([N+](=O)[O-])cc4[N+](=O)[O-])cccc23)c([N+](=O)[O-])c1`: 99.9% (inactive).
